Test results reported in PubChem BioAssay.
For some assays here: Potency and affinity values are given separately. Activity calls are given as the source filed them. Unless noted, the rule behind the calls is not given here.

Legend:
[1] = antimalarial activity against Dd2 strain (AID 2302;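 active = growth inhibition above 50% at the single 2 µM test dose, taken to imply half-maximal potency below 2 µM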;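 note: 0% = DMSO untreated growth and 100% = chloroquine plus artemisinin killed control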); conditions: P. falciparum Dd2 in RBCs, LDH growth readout, 72 h; at 2 µM; hits give high values
[2] = human hepatoma cell viability loss – ATP luminescence, cytotoxicity control for P. falciparum antimalarial project, primary screen (AID 2303;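 active = inhibition above 50%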;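 note: 0% = DMSO wells and 100% = digitonin-killed cells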); conditions: HepG2 viability, 24-48 h, at 10 µM, hits give high values
[3] = biological target: L-lactate dehydrogenase (Plasmodium falciparum (isolate CDC / Honduras)) (UniProt Q27743); assay: PfLDH activity inhibition – cell lysate, 3D7 strain, counter-screen for P. falciparum growth inhibition project (AID 2304);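 note: 0% = vehicle and 100% = reference inhibitor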; conditions: P. falciparum 3D7 crude extract, LDH APAD/NBT absorbance; at 2 µM; hits give high values
Sequence of L-lactate dehydrogenase (Plasmodium falciparum (isolate CDC / Honduras)) (Q27743 whole entry, looked up): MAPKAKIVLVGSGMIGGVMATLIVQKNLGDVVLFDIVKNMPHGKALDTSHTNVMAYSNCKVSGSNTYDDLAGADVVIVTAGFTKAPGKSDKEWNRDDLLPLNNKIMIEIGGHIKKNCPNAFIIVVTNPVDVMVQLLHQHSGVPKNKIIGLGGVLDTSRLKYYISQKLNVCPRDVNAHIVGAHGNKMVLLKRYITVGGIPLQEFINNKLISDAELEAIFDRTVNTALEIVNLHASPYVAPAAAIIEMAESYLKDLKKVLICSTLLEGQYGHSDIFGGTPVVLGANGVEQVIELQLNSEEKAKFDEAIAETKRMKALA

[4] = inhibition of 3D7 malaria parasite growth – strain 3D7 (AID 2306);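 note: 0% = DMSO wells and 100% = chloroquine plus artemisinin control wells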; conditions: P. falciparum 3D7 erythrocytic growth, LDH absorbance, 72 h; at 2 µM; hits give high values
[5] = biological target: Calcium-dependent protein kinase 1 (Plasmodium falciparum (isolate 3D7)) (UniProt P62344); assay: PfCDPK1 kinase inhibitors, biochemical, TCAMS library (AID 1159585; cut-off not given, nearly all actives have IC50 up to about 0.98 µM;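 note: inhibitors leave more ATP so luminescence rises with inhibition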); conditions: recombinant PfCDPK1, Kinase-Glo ATP depletion luminescence
Sequence of Calcium-dependent protein kinase 1 (Plasmodium falciparum (isolate 3D7)) (P62344 whole entry, looked up): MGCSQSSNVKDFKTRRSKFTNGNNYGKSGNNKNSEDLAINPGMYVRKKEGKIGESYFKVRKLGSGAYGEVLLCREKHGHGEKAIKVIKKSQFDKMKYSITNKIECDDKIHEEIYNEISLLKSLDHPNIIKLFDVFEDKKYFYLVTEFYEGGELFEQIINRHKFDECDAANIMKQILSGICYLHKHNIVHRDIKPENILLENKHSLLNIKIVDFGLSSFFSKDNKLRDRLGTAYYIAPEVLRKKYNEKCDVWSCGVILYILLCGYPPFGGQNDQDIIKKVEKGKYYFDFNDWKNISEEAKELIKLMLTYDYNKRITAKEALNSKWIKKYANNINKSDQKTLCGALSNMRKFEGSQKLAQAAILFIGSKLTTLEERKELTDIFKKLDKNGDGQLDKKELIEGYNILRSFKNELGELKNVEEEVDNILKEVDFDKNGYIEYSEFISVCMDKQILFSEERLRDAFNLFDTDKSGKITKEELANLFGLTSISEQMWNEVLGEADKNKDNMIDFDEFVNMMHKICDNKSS

[6] = biological target: Plasmodium falciparum protein kinase 6 (PK6, PF3D7_1337100) (UniProt Q8IDW1); assay: PfPK6 kinase inhibitors, biochemical, TCAMS library (AID 1159586); conditions: recombinant PfPK6, Kinase-Glo ATP depletion luminescence
Sequence of Plasmodium falciparum protein kinase 6 (PK6, PF3D7_1337100) (Q8IDW1 1-305): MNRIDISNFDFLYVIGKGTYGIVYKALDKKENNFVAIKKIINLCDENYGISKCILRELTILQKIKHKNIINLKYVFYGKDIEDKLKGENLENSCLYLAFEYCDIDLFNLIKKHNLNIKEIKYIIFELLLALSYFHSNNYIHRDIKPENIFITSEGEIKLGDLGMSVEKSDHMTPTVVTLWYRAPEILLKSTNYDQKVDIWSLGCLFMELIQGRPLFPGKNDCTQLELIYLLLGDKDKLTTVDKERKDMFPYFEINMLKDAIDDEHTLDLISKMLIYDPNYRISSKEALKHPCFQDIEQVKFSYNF

[7] = biological target: Protein kinase 7 (PK7), Plasmodium falciparum 3D7 (PF3D7_0213400) (UniProt Q7YTF7); assay: inhibition of Plasmodium PK7 catalytic activity – biochemical, TCAMS antimalarial set, Kinase-Glo luminescence (AID 1159587); conditions: recombinant PfPK7, Kinase-Glo ATP depletion luminescence
Sequence of Protein kinase 7 (PK7), Plasmodium falciparum 3D7 (PF3D7_0213400) (Q7YTF7 1-343): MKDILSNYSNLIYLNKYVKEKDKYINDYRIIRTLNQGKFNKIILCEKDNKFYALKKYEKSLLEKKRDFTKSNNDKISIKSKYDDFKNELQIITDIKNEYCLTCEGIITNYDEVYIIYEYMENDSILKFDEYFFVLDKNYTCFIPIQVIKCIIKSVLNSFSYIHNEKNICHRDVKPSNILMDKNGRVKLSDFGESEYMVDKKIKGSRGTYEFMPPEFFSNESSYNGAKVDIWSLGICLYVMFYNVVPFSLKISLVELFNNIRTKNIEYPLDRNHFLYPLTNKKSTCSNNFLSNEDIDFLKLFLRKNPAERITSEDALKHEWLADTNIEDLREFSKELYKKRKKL

[8] = biological target: Calcium-dependent protein kinase 4 (Plasmodium falciparum (isolate 3D7)) (UniProt Q8IBS5); assay: PfCDPK4 kinase inhibitors, biochemical, TCAMS library (AID 1159588; cut-off not given, nearly all actives have IC50 up to about 0.91 µM); conditions: recombinant PfCDPK4, Kinase-Glo ATP depletion luminescence
Sequence of Calcium-dependent protein kinase 4 (Plasmodium falciparum (isolate 3D7)) (Q8IBS5 whole entry, looked up): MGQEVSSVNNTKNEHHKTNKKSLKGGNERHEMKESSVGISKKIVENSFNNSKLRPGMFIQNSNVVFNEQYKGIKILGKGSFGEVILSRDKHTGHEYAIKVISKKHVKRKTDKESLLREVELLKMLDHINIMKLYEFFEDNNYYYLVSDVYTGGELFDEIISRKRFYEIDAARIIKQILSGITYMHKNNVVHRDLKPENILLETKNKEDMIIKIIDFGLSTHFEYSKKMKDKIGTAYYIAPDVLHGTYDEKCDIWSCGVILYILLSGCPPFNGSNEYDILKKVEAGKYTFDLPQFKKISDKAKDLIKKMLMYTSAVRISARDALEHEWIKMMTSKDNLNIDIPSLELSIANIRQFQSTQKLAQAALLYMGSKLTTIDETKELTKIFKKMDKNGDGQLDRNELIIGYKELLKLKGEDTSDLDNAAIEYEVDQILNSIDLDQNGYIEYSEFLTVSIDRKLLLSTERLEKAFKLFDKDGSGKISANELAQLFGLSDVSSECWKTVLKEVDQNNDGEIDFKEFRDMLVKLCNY

CC(C)CCN1CCC(Oc2ccc(NC(=O)c3cccs3)cc2Cl)C1 (stereo not given)
inactive: inhibition [2] 17% | inhibition [3] 2% | outcome [5] | outcome [6] | outcome [7] | outcome [8]
active: growth inhibition [1] 93% | growth inhibition [4] 94%

COCCNCc1cccc(-c2ccc3nccc(Nc4cc(O)ccc4C)c3c2)c1
active: growth inhibition [1] 92% | growth inhibition [4] 101%
inactive: inhibition [2] -1% | inhibition [3] 4% | outcome [5] | outcome [6] | outcome [7] | outcome [8]

O=C(NC1CCCC1)c1ccc(N2CCC(NCc3cccc(C(F)(F)F)c3)CC2)cc1
inactive: inhibition [2] 11% | inhibition [3] 1% | outcome [5] | outcome [6] | outcome [7] | outcome [8]
active: growth inhibition [1] 75% | growth inhibition [4] 87%

CC(=O)Oc1c(C2CCN(CCCCNC(=O)c3ccc(NC(=O)c4ccc(Cl)cc4)cc3)CC2)ccc2c1CCCC2
active: growth inhibition [1] 80% | growth inhibition [4] 100%
inactive: inhibition [2] 21% | inhibition [3] 2% | outcome [5] | outcome [6] | outcome [7] | outcome [8]

COc1cccc(C23N=C(Nc4nc5ccccc5[nH]4)NC2(c2cccc(OC)c2)NC(Nc2nc4ccccc4[nH]2)=N3)c1 (stereo not given)
inactive: inhibition [2] -9% | inhibition [3] 3% | outcome [5] | outcome [6] | outcome [7] | outcome [8]
active: growth inhibition [1] 99% | growth inhibition [4] 101%

CN(C)CCOc1cc(NC(=O)Nc2ccc(Cl)cc2C(F)(F)F)ccc1I
inactive: growth inhibition [1] 16% | inhibition [2] -2% | inhibition [3] 5% | outcome [5] | outcome [6] | outcome [7] | outcome [8]
active: growth inhibition [4] 96%

COc1cc(Cc2cnc(N)nc2N)ccc1OCc1ccc(NC(C)=O)cc1
active: growth inhibition [4] 98%
inactive: growth inhibition [1] 0% | inhibition [2] 9% | inhibition [3] -6% | outcome [5] | outcome [6] | outcome [7] | outcome [8]

c1cc(CNC2Cc3ccc(-c4cccs4)cc3C2)cc(-n2ccnc2)c1 (stereo not given)
inactive: inhibition [2] 0% | inhibition [3] -1% | outcome [5] | outcome [6] | outcome [7] | outcome [8]
active: growth inhibition [1] 63% | growth inhibition [4] 100%

Cc1ccc(C2CCN(CCCCNC(=O)c3ccc(NC(=O)c4ccc(Cl)cc4)cc3)CC2)c(OCC2CC2)c1
active: growth inhibition [1] 95% | inhibition [2] 63% | growth inhibition [4] 101%
inactive: inhibition [3] 0% | outcome [5] | outcome [6] | outcome [7] | outcome [8]

FC(F)(F)c1cc(Nc2ncnc3ccc(Br)cc23)ccc1OCc1ccccc1
inactive: growth inhibition [1] 9% | inhibition [2] 12% | inhibition [3] 6% | outcome [5] | outcome [6] | outcome [7] | outcome [8]
active: growth inhibition [4] 87%

O=C(CCCCCCc1ccccc1)Nc1ccc2nc3c(c(NCc4ccccc4)c2c1)CCCC3
inactive: inhibition [2] 19% | inhibition [3] -3% | outcome [5] | outcome [6] | outcome [7] | outcome [8]
active: growth inhibition [1] 98% | growth inhibition [4] 101%

CN(c1ccc2c(c1)nc(Nc1ccc(Cl)cc1)n2C)c1ccnc(Nc2ccc(CS(C)(=O)=O)cc2)n1
active: growth inhibition [1] 52% | inhibition [2] 91% | growth inhibition [4] 97%
inactive: inhibition [3] -7% | outcome [5] | outcome [6] | outcome [7] | outcome [8]

Nc1cccc(CNCc2ccc(-c3cccc(-c4nc5ccccc5[nH]4)c3)cc2)c1
inactive: inhibition [2] 12% | inhibition [3] 6% | outcome [5] | outcome [6] | outcome [7] | outcome [8]
active: growth inhibition [1] 78% | growth inhibition [4] 103%

CCCCCCOc1ccc(C(=O)NCCCC2CCCN(CCCCCNC(=O)C=Cc3ccc(Cl)c(Cl)c3)C2)cc1 (stereo not given)
active: growth inhibition [4] 96%
inactive: growth inhibition [1] 12% | inhibition [2] 20% | inhibition [3] 2% | outcome [5] | outcome [6] | outcome [7] | outcome [8]

Cc1noc(-c2ccc(O)cc2O)c1-c1ccc2c(c1)OCCCO2
inactive: inhibition [2] 8% | inhibition [3] -4% | outcome [5] | outcome [6] | outcome [7] | outcome [8]
active: growth inhibition [1] 99% | growth inhibition [4] 100%

O=C(Nc1cc(Cl)ccc1O)c1cnn2c(C(F)(F)F)cc(-c3cccs3)nc12
active: growth inhibition [1] 74% | growth inhibition [4] 100%
inactive: inhibition [2] 8% | inhibition [3] 1% | outcome [5] | outcome [6] | outcome [7] | outcome [8]

Cc1cc(NC(=O)c2sc3ccccc3c2O)no1
inactive: growth inhibition [1] 25% | inhibition [2] 6% | inhibition [3] 1% | outcome [5] | outcome [6] | outcome [7] | outcome [8]
active: growth inhibition [4] 96%

CCN(CC)CCc1ccc2c(=O)cc(CCc3cccc(F)c3F)n(CC(=O)N(C)Cc3ccc(-c4ccc(C(F)(F)F)cc4)cc3)c2c1
inactive: growth inhibition [1] 45% | inhibition [3] 1% | outcome [5] | outcome [6] | outcome [7] | outcome [8]
active: inhibition [2] 98% | growth inhibition [4] 97%

CCN(CC)CCCOC(=O)c1ccc2c(c1)-c1ccc(C(=O)OCCCN(CC)CC)c3cccc-2c13
inactive: inhibition [2] 22% | inhibition [3] -3% | outcome [5] | outcome [6] | outcome [7] | outcome [8]
active: growth inhibition [1] 96% | growth inhibition [4] 98%

N=C(N)c1cccc(OCCCOc2cccc(NC(=O)Nc3ccc([N+](=O)[O-])cc3)c2)c1
active: growth inhibition [4] 98%
inactive: growth inhibition [1] 22% | inhibition [2] 16% | inhibition [3] 3% | outcome [5] | outcome [6] | outcome [7] | outcome [8]

COc1ccc(S(=O)(=O)N(CC(=O)NN=C(C)c2cccs2)c2cc(C)cc(C)c2)cc1OC
inactive: growth inhibition [1] 43% | inhibition [2] 12% | inhibition [3] -1% | outcome [5] | outcome [6] | outcome [7] | outcome [8]
active: growth inhibition [4] 97%

CN1CCN(c2ccnc3ccc(NC(=O)Nc4ccc5ccccc5c4)cc23)CC1
active: growth inhibition [1] 99% | growth inhibition [4] 101%
inactive: inhibition [2] 2% | inhibition [3] -1% | outcome [5] | outcome [6] | outcome [7] | outcome [8]

O=C(/C=C/c1ccc(Cl)c(Cl)c1)NCCCCCN1CCC(CCNC(=O)c2snnc2-c2ccccc2)CC1
inactive: growth inhibition [1] 1% | inhibition [3] -2% | outcome [5] | outcome [6] | outcome [7] | outcome [8]
active: inhibition [2] 54% | growth inhibition [4] 89%

CC(C)(C)c1ccc(CNC(=O)c2cc(CNC3CCC(N)CC3)ccc2O)cc1 (stereo not given)
inactive: growth inhibition [1] 1% | inhibition [2] 1% | inhibition [3] 0% | outcome [5] | outcome [6] | outcome [7] | outcome [8]
active: growth inhibition [4] 94%

COc1cc(C)nc2ccc(NC(=O)Nc3ccc([N+](=O)[O-])cc3C)cc12
inactive: inhibition [2] 10% | inhibition [3] -5% | outcome [5] | outcome [6] | outcome [7] | outcome [8]
active: growth inhibition [1] 52% | growth inhibition [4] 90%

CC(=O)Nc1cccc(CNCc2ccc(-c3cnc(N4CCCC(C)(C)C4)nc3)cc2)c1
active: growth inhibition [1] 75% | growth inhibition [4] 93%
inactive: inhibition [2] 10% | inhibition [3] 0% | outcome [5] | outcome [6] | outcome [7] | outcome [8]

Cc1cc(F)ccc1Oc1nc(Nc2ccc(N3CCOCC3)c(F)c2)nc2c1S(=O)(=O)CCC2
inactive: inhibition [2] 10% | inhibition [3] 0% | outcome [5] | outcome [6] | outcome [7] | outcome [8]
active: growth inhibition [1] 98% | growth inhibition [4] 96%

COc1ccc2c(NCCc3ccccc3)cc(-c3ccccc3)nc2c1
inactive: growth inhibition [1] 1% | inhibition [2] 13% | inhibition [3] 2% | outcome [5] | outcome [6] | outcome [7] | outcome [8]
active: growth inhibition [4] 98%

CC(=O)c1sc2ccccc2c1O
inactive: growth inhibition [1] -2% | inhibition [2] 14% | inhibition [3] 6% | outcome [5] | outcome [6] | outcome [7] | outcome [8]
active: growth inhibition [4] 91%

COc1ccc(C(=O)CCc2ccc(O)cc2)cc1
active: growth inhibition [1] 90% | growth inhibition [4] 96%
inactive: inhibition [2] -2% | inhibition [3] 4% | outcome [5] | outcome [6] | outcome [7] | outcome [8]

CN(/N=C/C=C/c1ccc(Cl)cc1)c1nc(NCCc2ccc(O)cc2)nc(N2CCNCC2)n1
inactive: inhibition [2] 14% | inhibition [3] 1% | outcome [5] | outcome [6] | outcome [7] | outcome [8]
active: growth inhibition [1] 69% | growth inhibition [4] 92%

CC(C)S(=O)(=O)N1CCN(Cc2ccc3c(c2)nc(NC(=O)c2ccsc2)n3C[C@H](O)c2ccccc2)CC1
active: growth inhibition [1] 72% | inhibition [2] 56% | growth inhibition [4] 91%
inactive: inhibition [3] 0% | outcome [5] | outcome [6] | outcome [7] | outcome [8]

COc1ccc(CCN(C)CCOc2ccc(NC(=O)COc3ccc4sc5ccccc5c(=O)c4c3)cc2)cc1OC
active: growth inhibition [1] 91% | inhibition [2] 99% | growth inhibition [4] 100%
inactive: inhibition [3] -1% | outcome [5] | outcome [6] | outcome [7] | outcome [8]

CCCCCC(C)(C)NC[C@@H](O)[C@H](Cc1ccccc1)NC(=O)c1cc(NCC)cc(N2CCCC2=O)c1
inactive: inhibition [2] 9% | inhibition [3] -5% | outcome [5] | outcome [6] | outcome [7] | outcome [8]
active: growth inhibition [1] 97% | growth inhibition [4] 99%

CC(O)C1CCCCN1C(=O)c1cccc(-c2ccc(-c3nc4ccc(C(F)(F)F)cc4[nH]3)cc2)c1 (stereo not given)
inactive: inhibition [2] 33% | inhibition [3] 0% | outcome [5] | outcome [6] | outcome [7] | outcome [8]
active: growth inhibition [1] 100% | growth inhibition [4] 101%

COc1ccc2c(NN=Cc3ccncc3)cc(C)nc2c1
inactive: inhibition [2] -4% | inhibition [3] -4% | outcome [5] | outcome [6] | outcome [7] | outcome [8]
active: growth inhibition [1] 95% | growth inhibition [4] 99%

COC(=O)c1sc2ccccc2c1NC(=O)c1ccc(C)c(C)c1
inactive: growth inhibition [1] 48% | inhibition [2] 4% | inhibition [3] -7% | outcome [5] | outcome [6] | outcome [7] | outcome [8]
active: growth inhibition [4] 88%

Nc1nc(N)c2c(Cl)c(N3CCOCC3)ccc2n1
inactive: growth inhibition [1] 3% | inhibition [3] 1% | outcome [5] | outcome [6] | outcome [7] | outcome [8]
active: inhibition [2] 65% | growth inhibition [4] 96%

NC(N)=Nc1nc(-c2cccc(NCCCCCCCCON3C(N)=NC(N)=NC34CCCCC4)c2)cs1
inactive: growth inhibition [1] 42% | inhibition [2] 3% | inhibition [3] -2% | outcome [5] | outcome [6] | outcome [7] | outcome [8]
active: growth inhibition [4] 97%

O=C(Nc1ccc(OC2CCN(Cc3ccco3)C2)c(Cl)c1)c1ccc2ncccc2c1 (stereo not given)
active: growth inhibition [4] 92%
inactive: growth inhibition [1] 42% | inhibition [2] 1% | inhibition [3] -6% | outcome [5] | outcome [6] | outcome [7] | outcome [8]
